In PubChem BioAssay:
Values joined by “and” are separate entries in the source; they are usually repeats but may differ in a detail not shown here. Identical values can stand only once. Where a structure was tested more than once in an assay, its records may differ in their call. Active and inactive are the calls of the source. Cut-off read from the data, not from the text of the source, unless noted: active = inhibition above about 80%; inactive = the rest.

Columns and labels:
[1] = LFS_MB_P medulloblastoma growth inhibition, cell-based, chromothripsis tumors, cisplatin or BGB combos (AID 1671449); conditions: LFS_MB_P medulloblastoma cells;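 note: cells exposed for 96 hours; 0% = vehicle DMSO and 100% = killing by high DMSO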
[2] = HDN33 neuroblastoma growth inhibition, cell-based, chromothripsis tumors, cisplatin or BGB combos (AID 1671450); conditions: HDN33 neuroblastoma cells, stronger effect = higher value;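 note: cells exposed to compound for four days; 0% = vehicle DMSO and 100% = cell killing by high DMSO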
[3] = ICB984 medulloblastoma cell growth inhibition, synergistic combos for chromothripsis tumors, cisplatin or BGB combos (AID 1671451; call rule not given here;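 note: cells exposed for 96 hours before readout; 0% = vehicle DMSO and 100% = killing by high DMSO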); conditions: ICB984 medulloblastoma cells, drug combinations, stronger effect = higher value
[4] = LFS_MB_1R medulloblastoma cell growth inhibition, synergistic combos for chromothripsis tumors, cisplatin or BGB combos (AID 1671452); conditions: LFS_MB_1R medulloblastoma cells, stronger effect = higher value;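 note: cells exposed for 96 hours before readout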
[5] = HTB85 osteosarcoma cell growth inhibition, synergistic combos for chromothripsis tumors, BGB or cisplatin IC20 combos (AID 1671453); conditions: HTB85 osteosarcoma cells, drug combinations, stronger effect = higher value;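 note: cells exposed for 96 hours before readout; 0% = vehicle DMSO and 100% = high DMSO killing control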
[6] = CRL2098 osteosarcoma cell growth inhibition, synergistic combos for chromothripsis tumors, BGB or cisplatin IC20 combos (AID 1671454); conditions: CRL2098 osteosarcoma cells, drug combinations, stronger effect = higher value;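 note: cells exposed for 96 h before readout; 0% = vehicle DMSO and 100% = killing by high DMSO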
[7] = HD-MB03 medulloblastoma cell growth inhibition, synergistic combos for chromothripsis tumors, BGB or cisplatin IC20 combos (AID 1671455; in the data active = inhibition above about 83%;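 note: 0% = vehicle DMSO and 100% = high DMSO as cytotoxic control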); conditions: HD-MB03 medulloblastoma cells, stronger effect = higher value
[8] = UWB1.289 ovarian carcinoma cell growth inhibition, synergistic combos for chromothripsis tumors, BGB or cisplatin combos (AID 1671456); conditions: UWB1.289 ovarian carcinoma cells, stronger effect = higher value;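 note: cells exposed to compound for four days; 0% = vehicle DMSO and 100% = killing by high DMSO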
[9] = LFS_MB_2R medulloblastoma cell growth inhibition, synergistic combos for chromothripsis tumors, cisplatin combos (AID 1671457); conditions: LFS_MB_2R medulloblastoma cells, stronger effect = higher value;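 note: cells exposed to compound for four days before readout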
[10] = MDA-MB-436 breast carcinoma cell growth inhibition, synergistic combos for chromothripsis tumors, BGB or cisplatin combos (AID 1671458; call rule not given here;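 note: cells exposed for 96 hours; 0% = vehicle DMSO and 100% = killing by high DMSO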); conditions: MDA-MB-436 breast carcinoma growth inhibition, drug combinations, stronger effect = higher value
[11] = UWB1.289_BRCA1 ovarian cancer growth, cell-based, BGB or cisplatin combinations (AID 1671459); conditions: UWB1.289 BRCA1 ovarian carcinoma, drug combinations, stronger effect = higher value
[12] = human astrocyte viability loss, single and combined drugs, cytotoxicity control for chromothriptic childhood tumor combination screen, cell-based, BGB or cisplatin IC20 combos (AID 1671460); conditions: Human astrocytes, drug combinations, stronger effect = higher value;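 note: cells exposed to compounds for 96 hours before viability readout; 0% = vehicle and 100% = killing control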
[13] = growth inhibition of BT084 medulloblastoma cells, cell-based, ICGC_MB145, cisplatin and BGB IC40 combos (AID 1671461); conditions: drug combinations, stronger effect = higher value;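 note: cells exposed to drugs for 96 hours; 0% = vehicle DMSO and 100% = high DMSO full killing control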
[14] = growth inhibition of RCMB18 medulloblastoma cells, cell-based, cisplatin and BGB IC40 combos (AID 1671462); conditions: stronger effect = higher value;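 note: cells exposed to compound for four days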
[15] = growth inhibition of CRL1545 osteosarcoma cells, cell-based, cisplatin and BGB IC20 combos (AID 1671464); conditions: stronger effect = higher value;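 note: cells exposed to compound for 96 hours before readout; 0% = vehicle DMSO and 100% = high DMSO killing control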
[16] = measured here: combination with BGB IC40, at 0.05 µM
[17] = measured here: with BGB IC20 combination, at 0.5 µM
[18] = measured here: with cisplatin IC20 combination, at 0.5 µM
[19] = measured here: combination with cisplatin, at 0.5 µM
[20] = measured here: combination with cisplatin, at 5 µM

## CC[C@@]1(O)C(=O)OCc2c1cc1n(c2=O)Cc2cc3cc(O)ccc3nc2-1
[1]; at 0.5 µM, stronger effect = higher value
  inhibition: 25.9% (inactive) and 5.42% (inactive)
[1]; measured here: combination with BGB IC20, at 0.005 µM
  inhibition: 4.22% and -3.99%
[1]; measured here: combination with BGB IC40, at 0.005 µM
  inhibition: -42.5% and -15.9%
[1]; [16]
  inhibition: -16% and -4.31%
[1]; measured here: combination with cisplatin, at 0.5 µM, stronger effect = higher value
  inhibition: 62.8% and 48.1%
[1]; measured here: combination with cisplatin, at 5 µM, stronger effect = higher value
  inhibition: 89.7% and 78.7%
[2]; BGB combo, at 5 µM
  inhibition: 98.1% and 98.5%
[2]; at 0.5 µM
  inhibition: 78.7% (inactive) and 83.5% (active)
[2]; cisplatin combo, at 5 µM
  inhibition: 96.5% and 98%
[2]; [17]
  inhibition: 82.7% and 84.4%
[2]; [18]
  inhibition: 71% and 81.1%
[2]; single agent, at 5 µM
  inhibition: 96.6% and 97.8%
[3]; BGB IC20 combo, at 0.005 µM
  inhibition: 23.2% and 34.7%
[3]; BGB IC40 combo, at 0.005 µM
  inhibition: 40.1% and 53.7%
[3]; BGB IC40 combo, at 0.05 µM
  inhibition: 93.9%
[3]; at 0.5 µM
  inhibition: -30.2% (inactive) and -10.4% (inactive)
[3]; cisplatin combo, at 0.05 µM
  inhibition: 93.6% and 93.9%
[3]; cisplatin combo, at 0.5 µM
  inhibition: -46.6% and -4.75%
[3]; cisplatin combo, at 5 µM
  inhibition: -24.4% and 16.7%
[3]; measured here: 5 uM single agent, at 5 µM
  inhibition: -21.1% and 2.06%
[4]; at 0.5 µM
  inhibition: 67.2% (inactive) and 79% (inactive)
[4]; [16]
  inhibition: -33.9% and 7.21%
[4]; [19]
  inhibition: 83.2% and 73.4%
[4]; [20]
  inhibition: 84.4% and 82.5%
[5]; at 0.5 µM
  inhibition: 99% (active) and 98.8% (active)
[5]; measured here: with BGB IC20, at 0.5 µM
  inhibition: 97.9% and 98.3%
[5]; measured here: with BGB IC20, at 5 µM
  inhibition: 98.2% and 98.3%
[5]; measured here: with cisplatin IC20, at 0.5 µM
  inhibition: 99.3% and 98.9%
[5]; measured here: with cisplatin IC20, at 5 µM
  inhibition: 99.6% and 99.7%
[5]; single agent, at 5 µM
  inhibition: 99.5% and 99.7%
[6]; at 0.5 µM
  inhibition: 58.1% (inactive) and 64.8% (inactive)
[6]; measured here: combination with BGB at IC20, at 0.5 µM
  inhibition: 81.9% and 74.5%
[6]; measured here: combination with cisplatin at IC20, at 0.5 µM
  inhibition: 44.1% and 55.5%
[7]; at 0.5 µM
  inhibition: 99.4% (active) and 99.3% (active)
[7]; measured here: combo with BGB at IC20, at 0.5 µM
  inhibition: 99.4%
[7]; measured here: combo with cisplatin at IC20, at 0.5 µM
  inhibition: 99.4% and 99.2%
[8]; at 0.5 µM
  inhibition: 90.1% (active) and 89.5% (active)
[8]; measured here: inhibition with BGB combination, at 0.05 µM
  inhibition: 17.9% and 40%
[8]; measured here: inhibition with cisplatin combination, at 0.05 µM
  inhibition: 28.7% and 40.8%
[9]; at 0.5 µM
  inhibition: 21.3% (inactive) and 29.5% (inactive)
[9]; [19]
  inhibition: 63.4% and 65.4%
[9]; [20]
  inhibition: 76.4% and 77.8%
[10]; at 0.5 µM
  inhibition: 69.5% (inactive) and 70% (inactive)
[10]; measured here: BGB combination, at 0.5 µM
  inhibition: 63.8% and 64.7%
[10]; measured here: BGB combination, at 5 µM
  inhibition: 63.6% and 74.3%
[10]; measured here: cisplatin combination, at 0.5 µM
  inhibition: 71.5% and 68.7%
[10]; measured here: cisplatin combination, at 5 µM
  inhibition: 80.4% and 83.5%
[11]; BGB combination, concentration series, at 5 µM
  inhibition: 96.9% and 98%
[11]; at 0.5 µM
  inhibition: 97.1% (active) and 97.8% (active)
[11]; cisplatin combination, concentration series, at 5 µM
  inhibition: 99.8% and 104%
[12]; at 0.5 µM
  inhibition: 84.1% (active) and 83.3% (active)
[12]; measured here: combo with BGB IC20, at 0.5 µM
  inhibition: 91.6% and 86.1%
[12]; measured here: combo with cisplatin IC20, at 0.5 µM
  inhibition: 76% and 80.4%
[13]; at 0.5 µM
  inhibition: 13.5% (inactive) and 7.41% (inactive)
[13]; cisplatin combination, at 0.5 µM
  inhibition: 46.9% and 55.3%
[13]; cisplatin combination, at 5 µM
  inhibition: 28% and 7.98%
[13]; measured here: BGB IC40 combination 0.05 uM, at 0.05 µM
  inhibition: -21.8% and -8.97%
[13]; single agent, at 5 µM
  inhibition: 42.3% and 44.7%
[14]; at 0.5 µM
  inhibition: 36.1% (inactive) and 38.1% (inactive)
[14]; cisplatin combo, at 5 µM
  inhibition: 72.4% and 72.1%
[14]; measured here: BGB IC40 combination, at 0.05 µM
  inhibition: -15.2% and -13.6%
[14]; [19]
  inhibition: 47.7% and 55.8%
[14]; single agent, at 5 µM
  inhibition: 59.8% and 73%
[15]; at 0.5 µM
  inhibition: 81.7% (active) and 82.4% (active)
[15]; [17]
  inhibition: 95.3% and 93.8%
[15]; [18]
  inhibition: 74.8% and 76.7%
[15]; single agent, at 0.05 µM
  inhibition: 4.98% and 48.5%
[15]; single agent, at 5 µM
  inhibition: 99.8% and 99.9%
